Screens: PubChem BioAssay, National Center for Advancing Translational Sciences (NCATS)
This is a sample that favours compounds with a hit; in the whole collection about 20% have one here.
Cycloheximide cs = affects cycloheximide protein synthesis inhibition readout, counter-screen; cell reporter, cycloheximide protein synthesis inhibition counterscreen; max response, %; 12% of 300,000 active; in the data active = max response mostly above about 13%, no sharp cut-off; inactive = mostly below about 14%; note: read at 38.3 µM for the half of the compounds with a filed dose; 0% is about no effect
HCMV inh = inhibitors of human cytomegalovirus | HFF cells, HCMV-luciferase reporter, 72 h; stronger effect = lower value | activity change, negative = inhibition, % at 57.5 µM | 4.5% of 410,000 active | AID 1259415; in the data active = activity change below about -60%; inconclusive = no clear call, values can overlap the other calls; inactive = above about -39%; note: % is set by controls: 0 for no effect and ±100 for the full control effect
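Steps: HFFs plated, 16 h 37C; compounds added; HCMV-luciferase added to MOI 1 PFU/cell; 72 h 37C; OneGlo reagent, 5 min room temperature; luminescence read, normalized to controls.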
Pf growth 96h = P. falciparum growth inhibition at 96 hours. Potency, µM (series often up to 28.7 µM), for inactives: at the top dose activity change, negative = inhibition, actives largely listed as inhibitors. 6.9% of 320,000 active. P. falciparum luciferase reporter growth, 96 h; note: potency is the fitted concentration of half-maximal effect; % is set by controls: 0 for no effect and ±100 for the full control effect
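P. falciparum expressing integrated firefly luciferase grown in erythrocytes (2% hematocrit, 0.05% parasitemia final) with compounds for 96 hours at 37 C, 5% CO2. Growth inhibition read as loss of luminescence after adding luciferase detection reagent.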
Shiga toxin inh = inhibitors of Shiga toxin in Vero cells; inhibition, % at 38.7 µM; Vero cells, Shiga toxin protein synthesis inhibition reporter; AID 2315; 9.2% of 290,000 active; in the data active = inhibition mostly above about 28%, no sharp cut-off; inactive = mostly below about 43%; note: 0% is about no effect
Pf growth 48h = inhibits P. falciparum growth in the first generation, 48 h; P. falciparum luciferase growth in erythrocytes, 48 h; Potency, µM (doses to about 28.7 µM), inactives show top-dose activity change, negative = inhibition, usual class: inhibitors; 5.9% of 310,000 active; AID 504832; note: potency is the fitted concentration of half-maximal effect; % is set by controls: 0 for no effect and ±100 for the full control effect
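In quantitative HTS format, infected erythrocytes bearing luciferase-reporter parasites were treated for a single generation at 37 C. Luminescence after adding detection reagent served as the growth measure.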
An asterisk follows results filed as active; ? = inconclusive; . = not tested or not shown. Unless noted, calls come from the whole dose curve; as a rule, active = well fitted inhibition curve with a large enough effect; inconclusive = small, poorly fitted or top-dose-only effect, or another doubt; inactive = no such curve, though single readings can be large or run the other way.

SMILES	Cycloheximide cs	HCMV inh	Pf growth 96h	Shiga toxin inh	Pf growth 48h
CCCCNC(=O)[C@@](CC)(ONc1ccccc1C(F)(F)F)c1cccc2ccccc12	.	-9	?	.	8.3µM*
Cc1cccc(C)c1NC(=O)CN(C1CCCCC1)S(C)(=O)=O	2	-3	-28%	-9	-1%
O=C(Nc1ccccn1)c1csc2c1CCCC2	49*	9	?	84*	58%
COc1ccc(-n2c(C)cc(C(=O)COC(=O)Cc3n[nH]c(=O)c4ccccc34)c2C)cc1	-6	?	2.1µM*	14	12µM*
O=C1N(c2ccccc2)C[C@@H]2C[C@@H](c3cccs3)N3CCC[C@@]123	-1	?	?	-28	?
Cc1cc(Br)ccc1NC(=O)CN(C)C(=O)c1cc(S(=O)(=O)N(C)C)ccc1N1CCCC1	-2	14	-22%	-12	-11%
O=C(NCCNC(=O)Nc1ccc(Cl)cc1)Nc1ccc(Cl)cc1	.	11	.	.	.
CC(=O)c1ccc(NC(=S)NC(=O)c2c(Cl)c(C)nn2C)cc1	-1	?	24%	-4	12%
O=C(c1ccc(Br)cc1)N1CCN(S(=O)(=O)c2ccccc2)CC1	-2	30	19%	-5	11%
CN(C)c1ncccc1-c1nc2ccccc2s1	17	-38	4%	23	-6%
COC(=O)c1c(C)[nH]c(C(=O)/C=C/c2ccc(C)cc2)c1C	1	-90*	191%	25	?
CC(C)OCCCNC(=O)c1ccc(NS(C)(=O)=O)cc1	1	4	10µM*	-5	-5%
COc1ccc(NC(=O)CN2C(=O)NC(C)(c3ccccc3)C2=O)cc1Cl (stereo not given)	2	-25	-14%	-6	21%
COc1ccccc1OCC(=O)NCC1(N2CCOCC2)CCCCC1	.	106	.	.	.
CCCCC(=O)Nc1ncc([N+](=O)[O-])s1	17*	3	-12%	54*	23%
COc1ccc(-n2c(O)c(/C=N/NS(=O)(=O)c3ccc(C)c([N+](=O)[O-])c3)c3ccccc3c2=O)cc1OC	-4	-17	12µM*	-10	?
CCSc1nc(-c2ccc(OC)cc2)n(-c2nc3ccccc3s2)n1	17*	41	-19%	12	?
Cn1cc(SCC(=O)NC2CCCCC2)c2ccccc21	-3	17	16%	9	-1%
COc1ccc2oc(C(=O)Nc3nc4ccc(S(C)(=O)=O)cc4s3)c(C)c2c1	.	-60*	7%	.	?
Cn1ncc([N+](=O)[O-])c1C(=O)Nc1ccc2c(c1)OCCO2	33*	?	0%	54*	56%
COc1ccc(Nc2nc(OC)nc(OC)n2)cc1	8	-26	?	22	?
C#CCOCCOCCOCCNc1nc(N2CCN(C(=O)CCCCCCCCCCNC(=O)Cn3cc(C[C@@H](C)O)nn3)CC2)nc(N2CCN(C(=O)CCCCCCCCCCNC(=O)[C@H](CO)n3cc(CCCSC)nn3)CC2)n1	.	-85*	0.15µM*	.	0.15µM*
NCC(=O)N[C@@H](CCCN=C(N)N)C(=O)NCC(=O)N[C@@H](CC(=O)O)C(=O)N[C@@H](CO)C(=O)O	-4	.	.	16	.
O=C(c1cccc(S(=O)(=O)N2CCN(c3ccccc3)CC2)c1)N1CCCC(C(F)(F)F)C1 (stereo not given)	.	-91*	-2%	.	?
CCCc1cc(C(=O)Cc2ccc(C(=O)OCC)o2)c(O)cc1O	-3	-16	12µM*	-12	12µM*
SMILES	Cycloheximide cs	HCMV inh	Pf growth 96h	Shiga toxin inh	Pf growth 48h
CCC(=O)N1CCc2cc(S(=O)(=O)CCC(=O)N3CCN(c4ccc(F)cc4)CC3)ccc21	-5	2	1µM*	13	-19%
O=C(Nc1ccccc1)Nc1ccc(F)cc1F	40*	-17	-1%	96*	84%
CC1CCN(S(=O)(=O)c2cccc(C(=O)NCc3cccs3)c2)CC1	-2	-13	1%	-7	0%
COc1ccc(CCNC(=O)C(=O)NCC2OCCCN2S(=O)(=O)c2cc(C)ccc2C)cc1 (stereo not given)	-1	-67*	13µM*	-8	?
O=C(Nc1ccc2c(c1)OCO2)N1CCN(c2cccc(C(F)(F)F)c2)CC1	12*	-21	.	27*	2%
COc1ccccc1NC(=O)C1CCC(CNS(=O)(=O)c2ccc3c(c2)CC(C)N3C(C)=O)CC1 (stereo not given)	.	-31	.	.	.
O=C(Nc1cccc(Cl)c1)c1ccc(F)c(S(=O)(=O)N2CCC3(CC2)OCCO3)c1	.	0	.	.	.
COc1ccc(/C=C/C(=O)OC(C)CN2CCCCC2)cc1 (stereo not given)	0	4	-18%	-16	72%
CCOc1cc(C2C(C#N)=C(N)OC(C)=C2C(C)=O)cc(Br)c1O (stereo not given)	-4	-30	?	-8	-4%
CCOc1c(Br)cc(C(=O)N2CCCN(C)CC2)cc1OC	10	9	23%	-7	24%
Cc1ccc(C(=O)Nc2cccc3[nH]c(C(F)(F)F)nc23)cc1	3	-96*	-13%	22	8%
Cn1nc(C(=O)OCC(=O)Nc2ccc(S(N)(=O)=O)cc2)c2ccccc2c1=O	1	0	-3%	-3	47%
Cc1ccc(NC(=O)Cn2cnc3c(oc4ccccc43)c2=O)cc1Cl	.	4	.	.	.
